Inconclusive results are not listed. A call without a number means that no potency is given here. Activity calls are given as the source filed them. Calls follow the shape of the dose curve; as a rule, active = well fitted inhibition curve with a large enough effect; inconclusive = small, poorly fitted or top-dose-only effect; inactive = flat fitted curve, though single readings scatter.
Columns and labels:
[1] = qHTS for identification of novel therapeutic agents for treatment of microphthalmiaassociated transcription factor (MiT) renal cell carcinoma (RCC) (AID 1963991); conditions: CellTiter-Glo, 48 h, stronger effect = lower value
In short: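 Three TFE3-fusion RCC cell lines (UOK109, UOK124, UOK145), 500 cells/well, were exposed to the 1912-compound MIPE 4.0 library for 48 hours at 37 C. Viability was read by CellTiter-Glo luminescence, normalised to DMSO (100%) and empty wells (0%), with 11-concentration curve fits.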

[2] = qHTS profiling for inhibitors of Plasmodium falciparum proliferation (AID 504749); also: potency is read from the fitted curve at half-maximal effect; as to all read-outs here: nearly all actives have a fitted effect of over 60% in size; conditions: P. falciparum in erythrocytes, SYBR Green DNA, 72 h; for activity, negative = inhibition: at 28.7 µM (top of the series)
In short: (§1)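 In a 72 h erythrocytic culture (37 C, humidified, 5% CO2) at 2.5% hematocrit and 0.3% starting parasitemia, compounds were tested; SYBR Green I in detergent lysis buffer stained parasite DNA overnight.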

3D7 = assay: as above; conditions: P. falciparum in erythrocytes, SYBR Green DNA, 72 h; series mostly up to 28.7 µM
In short: as §1

7G8 = assay: as above; conditions: P. falciparum in erythrocytes, SYBR Green DNA, 72 h; series mostly up to 28.7 µM
In short: as §1

AA1029 = assay: as above; conditions: P. falciparum in erythrocytes, SYBR Green DNA, 72 h; series mostly up to 28.7 µM
In short: as §1

AS120 = assay: as above; conditions: P. falciparum in erythrocytes, SYBR Green DNA, 72 h; series mostly up to 28.7 µM
In short: as §1

ATS189 = assay: as above; conditions: P. falciparum in erythrocytes, SYBR Green DNA, 72 h; series mostly up to 28.7 µM
In short: as §1

ATS95 = assay: as above; conditions: P. falciparum in erythrocytes, SYBR Green DNA, 72 h; series mostly up to 28.7 µM
In short: as §1

C2A = assay: as above; conditions: P. falciparum in erythrocytes, SYBR Green DNA, 72 h; series mostly up to 28.7 µM
In short: as §1

CP185 = assay: as above; conditions: P. falciparum in erythrocytes, SYBR Green DNA, 72 h; series mostly up to 28.7 µM
In short: as §1

CP191 = assay: as above; conditions: P. falciparum in erythrocytes, SYBR Green DNA, 72 h; series mostly up to 28.7 µM
In short: as §1

CP192 = assay: as above; conditions: P. falciparum in erythrocytes, SYBR Green DNA, 72 h; series mostly up to 28.7 µM
In short: as §1

CP194 = assay: as above; conditions: P. falciparum in erythrocytes, SYBR Green DNA, 72 h; series mostly up to 28.7 µM
In short: as §1

## COc1ccc2c(c1OC)CN1CCc3cc4c(cc3C1C2)OCO4 (stereo unspecified)
[1]; TFE3-RCC UOK109 viability, measured here: UOK109 Z-AUC
  z-score: 0.633
[1]; TFE3-RCC viability, measured here: UOK124 Z-AUC
  z-score: 0.605
[1]; TFE3-RCC viability, measured here: UOK145 Z-AUC
  z-score: 0.614

## CC[N+](CC)(CC)CC
[2]; parasite line A
  activity, negative = inhibition: 15.6% (inactive)
[2]; parasite line B
  activity, negative = inhibition: 17.3% (inactive)
3D7
  Potency: inactive
7G8
  Potency: inactive
AA1029
  Potency: inactive
AS120
  Potency: inactive
ATS189
  Potency: inactive
ATS95
  Potency: inactive
C2A
  Potency: inactive
CP185
  Potency: inactive
CP191
  Potency: inactive
CP192
  Potency: inactive
CP194
  Potency: inactive

## COc1ccccc1N1CCNCC1
[2]; parasite line A
  activity, negative = inhibition: -0.986% (inactive)
[2]; parasite line B
  activity, negative = inhibition: 0.847% (inactive)
3D7
  Potency: inactive
7G8
  Potency: inactive
AA1029
  Potency: inactive
AS120
  Potency: inactive
ATS189
  Potency: inactive
ATS95
  Potency: inactive
C2A
  Potency: inactive
CP185
  Potency: inactive
CP191
  Potency: inactive
CP192
  Potency: inactive
CP194
  Potency: inactive

## Oc1ccc(Cl)cc1Cc1ccccc1
[2]; parasite line A
  activity, negative = inhibition: -17.6% (inactive)
7G8
  Potency: 2 µM (active)
AS120
  Potency: 8.91 µM (active)
C2A
  Potency: inactive
CP185
  Potency: inactive

## CCN(CC)CCN1C(=O)CN=C(c2ccccc2F)c2cc(Cl)ccc21
[2]; parasite line A
  activity, negative = inhibition: -1.62% (inactive)
[2]; parasite line B
  activity, negative = inhibition: -4.36% (inactive)
3D7
  Potency: inactive
AS120
  Potency: inactive
C2A
  Potency: inactive
CP191
  Potency: inactive
CP192
  Potency: inactive

## Clc1cccc(N2CCNCC2)c1
[2]; parasite line A
  activity, negative = inhibition: 9.32% (inactive)
[2]; parasite line B
  activity, negative = inhibition: 8.49% (inactive)
3D7
  Potency: inactive
AA1029
  Potency: inactive
AS120
  Potency: inactive
ATS189
  Potency: inactive
ATS95
  Potency: inactive
C2A
  Potency: inactive
CP185
  Potency: inactive
CP191
  Potency: inactive
CP192
  Potency: inactive

## Oc1cc(Cl)ccc1Oc1ccc(Cl)cc1Cl
[2]; parasite line A
  Potency: 11.2 µM (active)
[2]; parasite line B
  Potency: 5.01 µM (active)
3D7
  Potency: 11.2 µM (active)
7G8
  Potency: 1.12 µM (active)
AA1029
  Potency: 7.94 µM (active)
AS120
  Potency: 3.98 µM (active)
ATS189
  Potency: 7.08 µM (active)
ATS95
  Potency: 10 µM (active)
CP191
  Potency: 11.2 µM (active)
CP192
  Potency: 12 µM (active)
CP194
  Potency: 13.5 µM (active)

## CC1NCCOC1c1ccccc1 (stereo unspecified)
[2]; parasite line A
  activity, negative = inhibition: 8.85% (inactive)
[2]; parasite line B
  activity, negative = inhibition: 5.03% (inactive)
3D7
  Potency: inactive
7G8
  Potency: inactive
AA1029
  Potency: inactive
AS120
  Potency: inactive
ATS189
  Potency: inactive
ATS95
  Potency: inactive
C2A
  Potency: inactive
CP185
  Potency: inactive
CP191
  Potency: inactive
CP192
  Potency: inactive
CP194
  Potency: inactive

## CC(C)(C)NCC(O)c1cc(Cl)c(N)c(Cl)c1 (stereo unspecified)
[2]; parasite line A
  activity, negative = inhibition: -4.99% (inactive)
3D7
  Potency: inactive
7G8
  Potency: 7.94 µM (active)
C2A
  Potency: inactive

## Cc1cccc(C)c1NC1=NCCCS1
[2]; parasite line A
  activity, negative = inhibition: -16.9% (inactive)
[2]; parasite line B
  activity, negative = inhibition: -6.65% (inactive)
3D7
  Potency: inactive
7G8
  Potency: 11.2 µM (active)
C2A
  Potency: inactive
CP191
  Potency: inactive
CP192
  Potency: inactive

## C[C@]12C/C(=C/O)C(=O)C[C@@H]1CC[C@@H]1[C@@H]2CC[C@@]2(C)[C@H]1CC[C@]2(C)O
[2]; parasite line A
  activity, negative = inhibition: -16.2% (inactive)
3D7
  Potency: inactive
AA1029
  Potency: inactive
AS120
  Potency: inactive
ATS189
  Potency: inactive
ATS95
  Potency: inactive
C2A
  Potency: inactive
CP185
  Potency: inactive
CP192
  Potency: inactive
CP194
  Potency: inactive

## CC(CCc1ccccc1)NC(C)C(O)c1ccc(O)cc1 (stereo unspecified)
[2]; parasite line A
  activity, negative = inhibition: 8.41% (inactive)
[2]; parasite line B
  activity, negative = inhibition: 8.3% (inactive)
3D7
  Potency: inactive
CP185
  Potency: inactive
CP191
  Potency: inactive
CP192
  Potency: inactive

## C=C1CC[C@@]2(O)[C@H]3Cc4ccc(O)c5c4[C@@]2(CCN3CC2CC2)[C@H]1O5
[2]; parasite line A
  activity, negative = inhibition: 9.27% (inactive)
[2]; parasite line B
  activity, negative = inhibition: 12.8% (inactive)
3D7
  Potency: inactive
7G8
  Potency: inactive
AA1029
  Potency: inactive
AS120
  Potency: inactive
ATS189
  Potency: inactive
ATS95
  Potency: inactive
C2A
  Potency: inactive
CP185
  Potency: inactive
CP192
  Potency: inactive
CP194
  Potency: inactive

## O=c1[nH]c2ccccc2n1C1CCN(CCCC(c2ccc(F)cc2)c2ccc(F)cc2)CC1
[2]; parasite line B
  activity, negative = inhibition: -29.2% (inactive)
3D7
  Potency: 15.8 µM (active)
AA1029
  Potency: inactive
ATS189
  Potency: inactive
ATS95
  Potency: inactive
C2A
  Potency: inactive
CP185
  Potency: inactive
CP192
  Potency: inactive

## Cc1ccc(S(=O)(=O)N[C@@H](CCCCN)C(=O)CCl)cc1
[2]; parasite line A
  Potency: 7.08 µM (active)
7G8
  Potency: 8.91 µM (active)
AA1029
  Potency: 10 µM (active)
AS120
  Potency: 11.2 µM (active)
C2A
  Potency: 11.2 µM (active)
CP191
  Potency: 8.91 µM (active)
CP192
  Potency: inactive

## c1ccc2c(c1)Nc1ccccc1S2
3D7
  Potency: 4.47 µM (active)
AS120
  Potency: inactive
CP191
  Potency: 7.94 µM (active)

## CN1C(=S)CN=C(c2ccccc2)c2cc(Cl)ccc21
[2]; parasite line A
  activity, negative = inhibition: -4.94% (inactive)
[2]; parasite line B
  activity, negative = inhibition: 2.35% (inactive)
3D7
  Potency: inactive
7G8
  Potency: inactive
AA1029
  Potency: inactive
AS120
  Potency: inactive
ATS189
  Potency: inactive
ATS95
  Potency: inactive
C2A
  Potency: inactive
CP185
  Potency: inactive
CP191
  Potency: inactive
CP194
  Potency: inactive

## CC(C)(N)Cc1ccc(Cl)cc1
[2]; parasite line A
  activity, negative = inhibition: -1.24% (inactive)
[2]; parasite line B
  activity, negative = inhibition: 1.12% (inactive)
3D7
  Potency: inactive
AS120
  Potency: inactive
C2A
  Potency: inactive
CP185
  Potency: inactive
CP191
  Potency: inactive
CP192
  Potency: inactive

## CC(C)NCC(O)c1ccccc1Cl (stereo unspecified)
[2]; parasite line B
  Potency: 11.2 µM (active)
7G8
  Potency: 4.47 µM (active)
AA1029
  Potency: 4.47 µM (active)
AS120
  Potency: 12.6 µM (active)
ATS95
  Potency: 11.2 µM (active)

## CCCN1CCC[C@@H]2Cc3[nH]ncc3C[C@H]21
CP192
  Potency: inactive
CP194
  Potency: inactive

## NP(N)(=O)NC(=O)c1ccc(F)cc1
[2]; parasite line A
  activity, negative = inhibition: -1.33% (inactive)
[2]; parasite line B
  activity, negative = inhibition: 3.8% (inactive)
3D7
  Potency: inactive
7G8
  Potency: inactive
AA1029
  Potency: inactive
AS120
  Potency: inactive
ATS189
  Potency: inactive
ATS95
  Potency: inactive
C2A
  Potency: inactive
CP191
  Potency: inactive
CP192
  Potency: inactive
CP194
  Potency: inactive

## CC[C@@H](CO)NC(=O)[C@@H]1C=C2c3cccc4[nH]cc(c34)C[C@H]2N(C)C1
[2]; parasite line A
  activity, negative = inhibition: 17.2% (inactive)
[2]; parasite line B
  activity, negative = inhibition: 1.58% (inactive)
3D7
  Potency: inactive
AA1029
  Potency: inactive
AS120
  Potency: inactive
ATS189
  Potency: inactive
ATS95
  Potency: inactive
C2A
  Potency: inactive
CP185
  Potency: inactive
CP191
  Potency: inactive
CP194
  Potency: inactive

## CN1C[C@H](CNC(=O)OCc2ccccc2)C[C@@H]2c3cccc4c3c(cn4C)C[C@H]21
[2]; parasite line A
  Potency: 7.08 µM (active)
7G8
  Potency: 5.01 µM (active)
AA1029
  Potency: 6.31 µM (active)
AS120
  Potency: 10 µM (active)
ATS189
  Potency: 10 µM (active)
ATS95
  Potency: 11.2 µM (active)
C2A
  Potency: 8.91 µM (active)
CP185
  Potency: 8.91 µM (active)

Reference: PubChem BioAssay (NCATS)
